Compound activity from PubChem.
A selection: hits, their analogues and other compounds. The true share with any hit is near 19%.
ELG1 DNA repair: ELG1-dependent DNA repair inhibition | HEK293T ELG1-luciferase reporter, luminescence, 16 h; DNA damage induced by 5-fluorouridine | Potency, µM (highest dose often 46.1 µM), without a hit: at the highest dose activity change, negative = inhibition, actives largely listed as inhibitors | hit rate 2.3% among 330,000 | AID 504467; further: potency means the concentration at half of the fitted maximal effect; nearly all actives have a fitted effect of over 55% in size
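Step one: seed 2,000 cells per well. Step two: pin-transfer compound or DMSO alongside 5-fluorouridine. Step three: incubate 16 hr, 37 °C, 5% CO2. Step four: add ONE-Glo, wait 30 min, read luminescence.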
DT40 TDP1 CPT: growth inhibition of DT40 Tdp1-/-;hTDP1 cells with camptothecin (screen for TDP1 inhibitors) | chicken DT40 Tdp1-/-;hTDP1 cells + 20 nM CPT, ATP luminescence, 48 h | Potency, µM (doses to about 46.2 µM), inactives show top-dose activity change, negative = growth inhibition, most hits filed as inhibitors | hit rate 12% among 420,000 | AID 686979; further: potency means the concentration at half of the fitted maximal effect; nearly all actives have a fitted effect of over 55% in size
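Chicken DT40 Tdp1-/- cells complemented with human TDP1, 400 cells/well, exposed to compounds plus 20 nM camptothecin for at least 48 h at 37 C; viability read as ATP content by CellTiter-Glo luminescence.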
IL-1B inflam inh: inhibitors of inflammasome signaling (IL-1 beta secretion). THP-1 LPS/ATP IL-1B secretion, AlphaLISA, 16 h; hits give low values. activity change, % at 57.5 µM. hit rate 4.7% among 360,000; in the data active means activity change below about -50%; inconclusive means mostly about -30% to -49%
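THP-1 cells pretreated 1 hr with compounds (up to 57.5 uM final), then stimulated with LPS (250 ng/mL final) plus ATP (1.25 mM final); secreted IL-1B measured by AlphaLISA after 16 hr, decreased signal indicating inhibition.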
DT40 TDP1 no CPT: qHTS for Inhibitors of human tyrosyl-DNA phosphodiesterase 1 (TDP1): qHTS in cells in absence of CPT; DT40 Tdp1-/- hTDP1 cells, no CPT, ATP luminescence, 48 h; Potency, µM (top dose mostly 46.2 µM), without a hit: top-dose activity change, negative = growth inhibition, most hits filed as inhibitors; hit rate 15% among 420,000; AID 686978, 2013; further: potency means the concentration at half of the fitted maximal effect; nearly all actives have a fitted effect of over 55% in size
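Cells were dispensed at 400 per well, compounds added by pin tool, plates incubated ≥48 hr at 37 °C, then CellTiter-Glo added for 30 min at room temperature before luminescence reading. Line: DT40 Tdp1-/- complemented with hTDP1; camptothecin omitted.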
HT1080 IDH1KD tx: toxicity to HT-1080 IDH1 knockdown cells (counter line). HT-1080 IDH1 knockdown viability, ATP luminescence, 48 h. Potency, µM (series often up to 46.1 µM), for inactives: at the top dose activity, negative = toxicity, most hits filed as cytotoxic. hit rate 2% among 360,000. AID 686971;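 further: potency means the concentration at half of the fitted maximal effect; 0% = DMSO wells and -100% = cell-free medium wells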
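IDH1KD HT-1080 cells, 750/well, RPMI + 5% FBS; compound pinned after 2 h settling; 48 h, 37 °C; CellTiter-Glo luminescence; % activity normalised to DMSO and no-cell wells; curves fitted, classed by r2 and efficacy.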
HT1080NT lethal: kills 2HG-producing HT-1080-NT fibrosarcoma cells; HT-1080-NT fibrosarcoma viability, CellTiter-Glo ATP luminescence, 48 h; Potency, µM (series often up to 46.1 µM), for the others: top-dose activity, negative = less viability, most hits filed as cytotoxic; hit rate 1.6% among 360,000;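 further: NT is the 2HG producing partner of a matched IDH1 knockdown line; potency means the concentration at half of the fitted maximal effect; 0% = DMSO-treated cells and -100% = media-only wells without cells; nearly all actives have a fitted effect of over 55% in size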
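750 cells/well, RPMI + 5% FBS; 2 h settle, compound pin-transfer, 48 h at 37 degrees C. CellTiter-Glo 10 min RT, luminescence. Normalized to DMSO and media-only wells.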
* hit, by the source's call; ? = inconclusive; · = not tested or not shown. Unless noted, the call rests on the fitted dose curve; in most records, active means well fitted curve in the direction sought with a large enough effect; inconclusive means small, poorly fitted or top-dose-only effect, or another doubt; inactive means no such curve, though single readings can be large; an effect the other way counts as inactive or inconclusive. Unless noted, on the % scale 0 is the no-effect control and ±100 the full control effect.

SMILES | ELG1 DNA repair | DT40 TDP1 CPT | IL-1B inflam inh | DT40 TDP1 no CPT | HT1080 IDH1KD tx | HT1080NT lethal
Cn1c(=O)c([N+](=O)[O-])c(-n2cnc3ccccc32)c2ccccc21 | ? | ? | -98* | 21µM* | ? | ?
COc1ccc(S(=O)(=O)N2CCN(CC(O)COc3ccc(CC#N)cc3)CC2)cc1OC (configuration not stated) | ? | -1% | -8 | -10% | -9% | 0%
COc1ccc(C)cc1NC(=O)c1c2c(nc3ccccc13)C(=O)N(C1CCCCC1)C2 | · | 16µM* | · | 3.7µM* | · | ·
COc1ccc(-n2c(C)nc3sc4c(c3c2=O)CCC4)cc1 | ? | -17% | 51 | ? | -28% | -2%
COc1cccc(NC(=O)COC(=O)CCC(=O)c2cccs2)c1 | 2% | -8% | 0 | -7% | 0% | 1%
O=C(NCc1cc(Cl)cc(Cl)c1)c1csc(COCCO)n1 | · | -25% | 5 | -13% | 1% | 6%
C/C(=N\NC(=O)CSCc1ccc([N+](=O)[O-])cc1)c1ccccc1 | ? | ? | ? | 16µM* | 0% | -3%
CC1(C(=O)NCC2CCCCC2)CCN1C(=O)Cc1ccc(-c2ccccc2)cc1 (configuration not stated) | · | ? | -18 | 23µM* | ? | ?
CCOc1ccc(NCc2cccn2-c2nnc(N3CCC(C(=O)NCc4cccc(OC)c4)CC3)s2)cc1 | · | ? | · | 6.5µM* | · | ·
O=C(Cc1ccccc1F)OCC(=O)N1CCc2ccccc21 | 5% | -1% | 61 | 10% | 13% | 2%
COc1ccccc1NC(=S)N(Cc1ccccc1)Cc1cccs1 | ? | -8% | -4 | -10% | 16% | 19%
CCN(C(=O)CCCCC(=O)N(CC)c1ccccc1)c1ccccc1 | · | ? | 18 | 18µM* | 7% | 14%
Cn1cc(CCC(=O)N2CCCC(N3CCN(c4ccccc4F)CC3)C2)cn1 (configuration not stated) | 6% | -10% | 12 | 14% | ? | ?
O=C(Cn1nc(-c2ccc(Cl)cc2)ccc1=O)NCc1ccccc1Cl | · | -28% | · | ? | · | ·
CCCCCCSc1cc(-c2nc3ccc(Cl)cn3c2NCCCC)ccc1OC | -1% | ? | 0 | ? | 14% | 4%
COc1cc(/C=C(/NC(=O)c2ccccc2)C(=O)Nc2ccc(O)cc2)c([N+](=O)[O-])cc1OC | 0% | 5% | -2 | 12% | 11% | 14%
Cc1[nH]nc(-c2cccnc2)c1N=NN(C)C | · | 0.82µM* | -104* | 1.5µM* | 21µM* | 21µM*
CN(Cc1ccccc1)C(=O)COc1cccnc1[N+](=O)[O-] | -5% | -4% | 12 | -1% | 0% | 2%
C=CCn1c(N/N=C/c2ccc(O)cc2)nc2ccccc2c1=O | ? | -37% | 17 | 15µM* | 1% | 6%
COc1ccc(CCNC(=O)c2ccc3c(c2)N(Cc2ccccc2C)C(=O)c2ccccc2S3)cc1OC | · | 3.3µM* | · | 3.7µM* | · | ·
Cc1ccsc1C(=O)N1CCCC(C)(C(=O)NS(=O)(=O)C2CC2)C1 (configuration not stated) | · | -55% | 20 | ? | 0% | 0%
Cc1ccccc1-c1cc(N(C)Cc2ccco2)ncn1 | · | ? | · | -8% | · | ·
NC(=O)c1ccsc1NC(=O)c1cccs1 | · | 3% | -9 | -2% | -15% | -17%
CCOC(=O)N1CCC(N2CCCC(C(=O)c3ccc4cc(OC)ccc4c3)C2)CC1 (configuration not stated) | 23µM* | 23µM* | -162* | 15µM* | ? | ?
CCOC(=O)CNC(=O)N1CCc2cc(S(=O)(=O)N3CCC(C)CC3)ccc21 | · | ? | · | -28% | · | ·
SMILES | ELG1 DNA repair | DT40 TDP1 CPT | IL-1B inflam inh | DT40 TDP1 no CPT | HT1080 IDH1KD tx | HT1080NT lethal
O=C(/C=C/c1ccccc1[N+](=O)[O-])N1CCCCC1 | 27% | ? | -5 | 16% | 1% | 0%
COc1ccccc1C1CC(c2ccc(Cl)cc2)Nc2ncnn21 (configuration not stated) | 0% | 15µM* | -19 | 21µM* | -17% | -23%
CCOc1cc(N)c(Cl)cc1C(=O)NCC1CN(Cc2ccc(F)cc2)CCO1 (configuration not stated) | · | ? | -12 | ? | -29% | -21%
C[C@H](CO)N1C[C@H](C)[C@@H](CN(C)S(=O)(=O)c2ccccc2)Oc2ccc(NC(=O)C3CC3)cc2C1=O | 18µM* | -16% | -4 | ? | -3% | -1%
Cc1[nH]nc(-c2ccc(O)cc2O)c1Oc1ccccc1 | ? | ? | 5 | ? | ? | ?
CCc1ccc(NC(=O)C(CC)n2nnc(C(=O)OC)c2C(=O)OC)cc1 (configuration not stated) | · | -1% | · | -17% | · | ·
Nc1[nH]n(-c2ccccc2)c(=O)c1N=Nc1ccc2c(c1)OCO2 | ? | -13% | -10 | ? | ? | -20%
